In PubChem BioAssay (Tox21):
Inconclusive results are not listed. Active and inactive are the calls of the source. Unless noted, calls come from the whole dose curve; as a rule, active = well fitted curve in the direction sought with a large enough effect in the repeat runs; inconclusive = weak or mixed curves; inactive = flat fitted curve, though single readings scatter.

What was measured:
[1] = qHTS assay to test for compound auto fluorescence at 535 nm (green) in HEK293 cells (AID 720680)
[2] = qHTS assay to test for compound auto fluorescence at 460 nm (blue) in HEK293 cell free culture (AID 720681)
Method in brief: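 Compounds were added to cell-free DMEM with 10% FBS and fluorescence read directly. The blue channel used 405 nm excitation and 460 nm emission, with triamterene as the reference fluorophore.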

[3] = qHTS assay to test for compound auto fluorescence at 590 nm (red) in HEK293 cell free culture (AID 720683)
Method in brief: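 Cell-free wells of DMEM with 10% FBS received compound, and intrinsic fluorescence was read at excitation/emission 540/590 nm. Values expressed as equivalence to Rose Bengal sodium.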

[4] = qHTS assay to test for compound auto fluorescence at 590 nm (red) in HepG2 cell free culture (AID 720684)
Method in brief: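 Rose Bengal sodium served as the reference for red signal. Test compounds were dispensed into serum-containing MEM (10% FBS) without cells, and plates were read at 540/590 nm.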

[5] = qHTS assay to test for compound auto fluorescence at 460 nm (blue) in HepG2 cell free culture (AID 720685)
Method in brief: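 Cell-free plates of MEM plus 10% FBS received 23 nL compound or DMSO vehicle; blue-channel (405/460 nm) intensity scored against triamterene as reference fluorophore.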

[6] = qHTS assay to test for compound auto fluorescence at 535 nm (green) in HepG2 cell free culture (AID 720686)
[7] = qHTS assay to test for compound auto fluorescence at 460 nm (blue) in HepG2 cells (AID 720687)
Method in brief: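 HepG2 cells in MEM with 10% FBS, attached overnight at 37 C, were exposed to compound or DMSO for 1 hr at 37 C, 5% CO2. Blue fluorescence was read at 405/460 nm, with triamterene as reference fluorophore.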

[8] = molecular target: Glucocorticoid receptor (Homo sapiens) (UniProt P04150); test: qHTS assay to identify small molecule agonists of the glucocorticoid receptor (GR) signaling pathway (AID 720691; active = well fitted activation curve with a large enough effect in the signal ratio in the repeat runs, not every such curve was filed as active; the % refers to the signal ratio)
Method in brief: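 Compounds in DMSO, alongside positive controls, were added to GR-bla HeLa reporter cells and incubated 18 h at 37 C; GRE-driven beta-lactamase was detected by fluorescence after 2 h with FRET substrate at room temperature.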

[9] = qHTS assay to test for compound auto fluorescence at 535 nm (green) in HEK293 cell free culture (AID 720682)
Method in brief: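 Compounds were pin-transferred into cell-free DMEM with 10% FBS, and green fluorescence was read at excitation 485 nm and emission 535 nm. Intensities were expressed as fluorescein-equivalent values.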

[10] = molecular target: Glucocorticoid receptor (Homo sapiens) (UniProt P04150); test: qHTS assay to identify small molecule antagonists of the glucocorticoid receptor (GR) signaling pathway (AID 720692; active = well fitted inhibition curve with a large enough effect in the signal ratio in the repeat runs, not every such curve was filed as active; the % refers to the signal ratio)
Method in brief: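 In a 1536-well cell format, compounds were added 4 h after seeding GR-bla HeLa cells, together with dexamethasone at 5 nM final; reporter activity was measured by FRET-substrate fluorescence following 18 h at 37 C.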

Measured: Potency

Sequence of Glucocorticoid receptor (Homo sapiens) (P04150 whole entry, looked up): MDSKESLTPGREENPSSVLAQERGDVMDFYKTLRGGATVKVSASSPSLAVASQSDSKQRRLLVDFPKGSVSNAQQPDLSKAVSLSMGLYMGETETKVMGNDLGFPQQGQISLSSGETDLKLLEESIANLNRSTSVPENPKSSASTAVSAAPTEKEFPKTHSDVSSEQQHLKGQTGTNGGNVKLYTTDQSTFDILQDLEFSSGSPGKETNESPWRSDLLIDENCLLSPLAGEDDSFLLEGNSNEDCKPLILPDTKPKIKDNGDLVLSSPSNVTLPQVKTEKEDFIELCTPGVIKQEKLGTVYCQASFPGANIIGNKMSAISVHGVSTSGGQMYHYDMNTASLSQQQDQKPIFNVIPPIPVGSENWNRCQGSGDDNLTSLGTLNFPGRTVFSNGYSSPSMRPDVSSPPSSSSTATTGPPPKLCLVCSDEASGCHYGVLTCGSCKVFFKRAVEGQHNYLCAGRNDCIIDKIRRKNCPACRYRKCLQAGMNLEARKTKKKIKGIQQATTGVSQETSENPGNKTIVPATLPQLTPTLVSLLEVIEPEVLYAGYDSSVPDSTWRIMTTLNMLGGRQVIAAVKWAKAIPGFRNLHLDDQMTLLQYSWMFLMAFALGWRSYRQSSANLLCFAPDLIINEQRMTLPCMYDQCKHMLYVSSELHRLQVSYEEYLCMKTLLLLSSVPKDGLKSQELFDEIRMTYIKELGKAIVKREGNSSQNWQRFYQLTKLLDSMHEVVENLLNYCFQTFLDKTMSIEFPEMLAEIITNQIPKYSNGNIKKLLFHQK

N#C/C=C/C#N
inactive: [1] | [2] | [3] | [4] | [5] | [6] | [7] | [8]

CC1(C)C(/C=C(\Cl)C(F)(F)F)C1C(=O)OC(C#N)c1cccc(Oc2ccccc2)c1 (stereo not given)
inactive: [1] | [2] | [3] | [4] | [5] | [6] | [7]

CC(C)N1C(=O)N(c2ccccc2)CSC1=NC(C)(C)C
inactive: [1] | [2] | [9] | [3] | [4] | [5] | [7] | [8]

CCCCCCCCCCCCCCCC[n+]1ccccc1
inactive: [1] | [2] | [3] | [4] | [5] | [7]

CC(C)OC(=S)S
inactive: [1] | [2] | [3] | [4] | [5] | [6] | [7]

CC(=O)c1cc(C(C)(C)C)cc2c1CCC2(C)C
inactive: [1] | [2] | [3] | [4] | [5] | [7] | [8]

BrC(Br)Br
inactive: [1] | [2] | [9] | [3] | [4] | [5] | [7] | [8]

Cc1ccc(OP(=O)(Oc2ccccc2)Oc2ccccc2)cc1
inactive: [1] | [2] | [3] | [4] | [5] | [6] | [7]

CCCCCCCCCCCCCCCCCCn1cc[n+](C)c1
inactive: [1] | [2] | [3] | [4] | [5] | [6] | [7] | [8]

CCCCCCCCCCCCBr
inactive: [1] | [2] | [3] | [4] | [5] | [6] | [7] | [8] | [10]

CS(=O)(=O)c1ccc(C(=O)C2C(=O)CCCC2=O)c([N+](=O)[O-])c1
inactive: [1] | [2] | [3] | [4] | [5] | [6] | [7] | [8]

CC1(c2ccc(Oc3ccccc3)cc2)OC(=O)N(Nc2ccccc2)C1=O (stereo not given)
inactive: [1] | [2] | [3] | [4] | [5] | [6] | [7]

Oc1ccc(C2(c3ccc(O)cc3)c3ccccc3-c3ccccc32)cc1
inactive: [1] | [2] | [3] | [4] | [5] | [6] | [7]

FC(F)(F)c1cccc(C2=CCN(CCc3ccc4ccccc4c3)CC2)c1
inactive: [1] | [2] | [9] | [3] | [4] | [5] | [7] | [8] | [10]

CCCCCCCCCBr
inactive: [1] | [2] | [9] | [3] | [4] | [5] | [7] | [8]

N#CSCSC#N
inactive: [1] | [2] | [9] | [3] | [4] | [5] | [7]

O=c1[nH]c2ccccc2n1CCCN1CCC(n2c(=O)[nH]c3cc(Cl)ccc32)CC1
inactive: [1] | [2] | [9] | [3] | [4] | [5] | [7] | [8]

CC(=O)O[C@H]1CC[C@@]2(C)C(=CC[C@@H]3[C@@H]2CC[C@]2(C)C(=O)CC[C@@H]32)C1
inactive: [1] | [2] | [3] | [4] | [5] | [6] | [7] | [8] | [10]

CC1(C)CC/C(=C/c2ccc(Cl)cc2)C1(O)Cn1cncn1 (stereo not given)
inactive: [1] | [2] | [3] | [4] | [5] | [7] | [8]

CC1CCC(C(C)C)C(OC(=O)c2ccccc2N)C1 (stereo not given)
inactive: [1] | [9] | [3] | [4] | [5] | [6] | [7] | [10]

C[C@@H]1CC[C@@]2(OC1)O[C@H]1[C@@H](O)[C@H]3[C@@H]4CC[C@H]5C[C@@H](O[C@@H]6O[C@H](CO)[C@H](O[C@@H]7O[C@H](CO)[C@@H](O)[C@H](O[C@@H]8OC[C@@H](O)[C@H](O)[C@H]8O)[C@H]7O[C@@H]7O[C@H](CO)[C@@H](O)[C@H](O[C@@H]8O[C@H](CO)[C@@H](O)[C@H](O)[C@H]8O)[C@H]7O)[C@H](O)[C@H]6O)[C@H](O)C[C@]5(C)[C@H]4CC[C@]3(C)[C@H]1[C@@H]2C
inactive: [1] | [9] | [3] | [4] | [5] | [6] | [7]

O=[N+]([O-])c1cc(C(F)(F)F)c(Cl)c([N+](=O)[O-])c1Cl
inactive: [1] | [9] | [3] | [4] | [5] | [6] | [7]

Nc1ccccc1C(=O)OC/C=C/c1ccccc1
inactive: [1] | [9] | [3] | [4] | [5] | [6] | [7] | [8] | [10]

[Hg+2].[I-].[I-]
inactive: [1] | [9] | [3] | [4] | [5] | [7]

Cc1cc(SCc2sc(-c3ccc(C(F)(F)F)c(F)c3)nc2C)ccc1OCC(=O)O
inactive: [1] | [3] | [4] | [5] | [6] | [7]

COc1cc(C=O)cc2c1[C@H](COC(N)=O)[C@]1(OC(C)=O)ON2C[C@H]2[C@@H]1N2C(C)=O
inactive: [1] | [9] | [3] | [4] | [5] | [6] | [7]
